Measurements taken from PubChem BioAssay AID1347041 (National Center for Advancing Translational Sciences (NCATS), 2019).
In all, about 480,000 compounds went through this assay and about 740 (0.15%) were called active. Shown is part of a subset that was picked to be rich in actives. Unmarked numbers belong to inactive results. Cut-off read from the data, not from the text of the source: active = activity change below about -30%; inconclusive = mostly about -25% to -30%; inactive = weaker than that.

target: L-lactate dehydrogenase A chain (Homo sapiens) (UniProt P00338); assay: qHTS assay for inhibitors of human lactate dehydrogenase; conditions: purified LDHA, NADH/diaphorase-resazurin fluorescence; active compounds read low;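 note: values are at about 110 or 230 µM; plate controls were DMSO wells for no effect and wells without enzyme for full effect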
Source text: LDH is a key glycolytic enzyme that catalyzes the final step in the glycolytic pathway, reducing pyruvate to lactate and regenerating NAD+ equivalents necessary for continued glycolysis. LDHA has been linked to the carcinogenesis and malignancy in numerous forms of cancers and many other diseases. Consequently, both pharma and academia have invested in significant research efforts to identify small molecule therapeutics. Such attempts have been stalled or abandoned due to limited success in discovering potent and drug-like inhibitors that can be utilized to validate LDHA in vivo as a drug target, a necessary step toward advancing such a molecule towards the clinic Towards this goal we designed and performed a quantitative high-throughput screening (qHTS) campaign to discover novel compounds that are potent inhibitors of LDHA enzyme activity and cancer cell line growth.
The assay was optimized to 1536-well plates. Briefly, 3 µL of human lactate dehydrogenase 5 (#A38558H, Meridian Life Science, Inc., Memphis, TN) in LDH assay buffer (200 mM Tris HCl pH 7.4, 100 microM EDTA and 0.01% Tween-20) was added to a black solid bottom 1536-well assay plate (Greiner Bio-One) using a BioRAPTR FRD dispenser (Beckman Coulter, Brea, CA). A 1536-well pintool dispenser outfitted with 20 nL pins (Wako Automation, San Diego, CA) was used to transfer 23 nL of DMSO-solubilized compound (both library and vehicle controls) to each 1536-well assay plate. Following compound transfer, 1 µL of substrate solution containing NADH and sodium pyruvate (Sigma-Aldrich, St. Louis, MO) in LDH assay buffer was dispensed via BioRAPTR FRD to initiate the reaction. Final concentrations in the 4 microL reaction volume were 2 nM LDHA enzyme, 0.06 mM NADH and 0.2 mM sodium pyruvate. Following a 5 minute incubation period at room temperature, 1 µL of detection reagent (C. kluyveri diaphorase (Sigma-Aldrich) and resazurin sodium salt (Sigma-Aldrich) in LDH assay buffer) was added to a total volume of 5 µL. Final concentrations of detection reagents were 0.133 mg/mL diaphorase and 37 µM resazurin. Plates were immediately transferred to a ViewLux microplate imager (PerkinElmer, Waltham, MA), and any resulting resorufin fluorescence was measured (ex540, em590 nm) at 0 and 20 minutes. Fluorescence was normalized using enzyme-free and DMSO-treated control wells on each plate.

| SMILES | activity change |
| --- | --- |
| Cc1[nH]nc2c1C(c1ccc(C(=O)O)cc1)SCC(=O)N2 (stereo not given) | 4.1% |
| CCOC(=O)C1=C(N)OC(C)=C(C(=O)OC(C)C)C12C(=O)Nc1ccc(Br)cc12 (stereo not given) | 12.9% |
| N/C(=N\N=C\c1ccco1)N[N+](=O)[O-] | 6.01% |
| Cc1ccc(C2(O)CC(C)N(C)CC2C)c(C)c1 (stereo not given) | 1.58% |
| ClCc1cccnc1 | -7.12% |
| O=C(COc1ccc2c(=O)c(-c3ccccc3)coc2c1)N1CCN(CCO)CC1 | 3.12% |
| CCN1CCN(C(=O)COc2ccc3c(=O)c(Oc4ccccc4)c(C)oc3c2)CC1 | -13.1% |
| COc1ccccc1N=C1SCCCN1C | -34.1% (active) |
| Cc1nc(CN2CCNCC2)cs1 | 0.726% |
| COC(=O)C(O)(c1ccc(N(C)C(=O)O/N=C(/C)Cl)cc1)C(F)(F)F (stereo not given) | 1.08% |
| Cc1c(-c2ccc(Br)cc2)c(=O)oc2ccc(OC(=O)N(C)C)cc12 | 8.34% |
| O=C(O)COc1ccccc1/C=C1\C(=O)NC(=O)N(CCC2=CCCCC2)C1=O | -34.5% (active) |
| C=CCN1C(=O)NC(=O)/C(=C/c2ccc(OCC(=O)Nc3ccc(C)cc3)cc2)C1=O | -1.94% |
| COc1cc(-c2c(C#N)c(N)nc3c2c(=O)nc2sccn23)ccc1OCc1ccccc1C | 6.76% |
| C[N+]12CN3CN(CN(C3)C1)C2 | -52.1% (active) |
